The supplement of paper PMC12282887
± gives the standard deviation of the averaged measurements.

Tested on: E. coli BW25113 marRABp lux reporter
Experiment: promoter activity interaction Z-score (Lux/OD deviation from empty-vector control); higher = stronger promoter induction by the compound
Protocol: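 E. coli BW25113 (wild type or ΔmarA/ΔsoxS/Δrob) carrying pTU175 luxCDABE promoter reporters was grown in LB in 384-well plates at 37°C with each of 94 compounds at 4 two-fold concentrations, in biological duplicates. Luminescence and OD600 were read every 30 min for 12 h and integrated as AUC over 8 h (0-8 h WT, 1-9 h mutants). Lux AUC was divided by OD AUC; the interaction score is the residual of a Huber robust fit of each promoter against the empty-vector control, then Z-transformed per promoter.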

With `COc1cc(Cc2cnc(N)nc2N)cc(OC)c1OC` [Trimethoprim] the “promoter activity interaction Z-score” value (0.073 µg/ml, genetic background: wild type) was -0.00717 ± 0.14, the “promoter activity interaction Z-score” value (0.073 µg/ml, genetic background: ΔmarA) was 0.354 ± 0.26 and the “promoter activity interaction Z-score” value (0.073 µg/ml, genetic background: Δrob) was 0.118 ± 0.14. The “promoter activity interaction Z-score” value (0.073 µg/ml, genetic background: ΔsoxS) was 0.299 ± 0.38, the “promoter activity interaction Z-score” value (0.15 µg/ml, genetic background: wild type) was 1.11 ± 0.81 and the “promoter activity interaction Z-score” value (0.15 µg/ml, genetic background: ΔmarA) was 1.71 ± 0.26. The “promoter activity interaction Z-score” value (0.15 µg/ml, genetic background: Δrob) was 0.43 ± 0.16, the “promoter activity interaction Z-score” value (0.15 µg/ml, genetic background: ΔsoxS) was 0.811 ± 0.45 and the “promoter activity interaction Z-score” value (0.29 µg/ml, genetic background: wild type) was 0.921 ± 0.63. The “promoter activity interaction Z-score” value (0.29 µg/ml, genetic background: ΔmarA) was 1.36 ± 0.27, the “promoter activity interaction Z-score” value (0.29 µg/ml, genetic background: Δrob) was 0.367 ± 0.12 and the “promoter activity interaction Z-score” value (0.29 µg/ml, genetic background: ΔsoxS) was 0.729 ± 0.19. For the same compound, the “promoter activity interaction Z-score” value (0.58 µg/ml, genetic background: wild type) was 0.146 ± 0.067, the “promoter activity interaction Z-score” value (0.58 µg/ml, genetic background: ΔmarA) was 0.423 ± 0.12 and the “promoter activity interaction Z-score” value (0.58 µg/ml, genetic background: Δrob) was 0.143 ± 0.17. For the same compound, the “promoter activity interaction Z-score” value (0.58 µg/ml, genetic background: ΔsoxS) was 0.484 ± 0.068.
For `C[C@H](CCC(=O)O)[C@H]1CC[C@H]2[C@@H]3CC[C@@H]4C[C@H](O)CC[C@]4(C)[C@H]3C[C@H](O)[C@]12C` [Deoxycholic acid], the “promoter activity interaction Z-score” value (24.5 µg/ml, genetic background: wild type) was -0.31 ± 0.18, the “promoter activity interaction Z-score” value (24.5 µg/ml, genetic background: ΔmarA) was -0.0533 ± 0.055 and the “promoter activity interaction Z-score” value (24.5 µg/ml, genetic background: Δrob) was -0.148 ± 0.14. For the same compound, the “promoter activity interaction Z-score” value (24.5 µg/ml, genetic background: ΔsoxS) was -0.343 ± 0.17, the “promoter activity interaction Z-score” value (49.1 µg/ml, genetic background: wild type) was -0.0619 ± 0.22 and the “promoter activity interaction Z-score” value (49.1 µg/ml, genetic background: ΔmarA) was -0.261 ± 0.22. The “promoter activity interaction Z-score” value (49.1 µg/ml, genetic background: Δrob) was -0.128 ± 0.13, the “promoter activity interaction Z-score” value (49.1 µg/ml, genetic background: ΔsoxS) was -0.203 ± 0.24 and the “promoter activity interaction Z-score” value (98.1 µg/ml, genetic background: wild type) was -0.0956 ± 0.065. For the same compound, the “promoter activity interaction Z-score” value (98.1 µg/ml, genetic background: ΔmarA) was -0.111 ± 0.12, the “promoter activity interaction Z-score” value (98.1 µg/ml, genetic background: Δrob) was -0.283 ± 0.077 and the “promoter activity interaction Z-score” value (98.1 µg/ml, genetic background: ΔsoxS) was -0.336 ± 0.16. The “promoter activity interaction Z-score” value (196.3 µg/ml, genetic background: wild type) was -0.225 ± 0.38, the “promoter activity interaction Z-score” value (196.3 µg/ml, genetic background: ΔmarA) was -0.118 ± 0.15 and the “promoter activity interaction Z-score” value (196.3 µg/ml, genetic background: Δrob) was -0.197 ± 0.065. The “promoter activity interaction Z-score” value (196.3 µg/ml, genetic background: ΔsoxS) was -0.366 ± 0.062.
With `COc1ccc(CCN(C)CCCC(C#N)(c2ccc(OC)c(OC)c2)C(C)C)cc1OC` (stereo not drawn) [Verapamil] the “promoter activity interaction Z-score” value (28.4 µg/ml, genetic background: wild type) was 0.257 ± 0.13, the “promoter activity interaction Z-score” value (28.4 µg/ml, genetic background: ΔmarA) was 0.21 ± 0.17 and the “promoter activity interaction Z-score” value (28.4 µg/ml, genetic background: Δrob) was 0.064 ± 0.21. For the same compound, the “promoter activity interaction Z-score” value (28.4 µg/ml, genetic background: ΔsoxS) was -0.241 ± 0.54, the “promoter activity interaction Z-score” value (56.8 µg/ml, genetic background: wild type) was 0.22 ± 0.12 and the “promoter activity interaction Z-score” value (56.8 µg/ml, genetic background: ΔmarA) was 0.273 ± 0.099. The “promoter activity interaction Z-score” value (56.8 µg/ml, genetic background: Δrob) was 0.311 ± 0.47, the “promoter activity interaction Z-score” value (56.8 µg/ml, genetic background: ΔsoxS) was 0.0416 ± 0.54 and the “promoter activity interaction Z-score” value (113.7 µg/ml, genetic background: wild type) was 0.853 ± 0.13. For the same compound, the “promoter activity interaction Z-score” value (113.7 µg/ml, genetic background: ΔmarA) was 0.923 ± 0.54, the “promoter activity interaction Z-score” value (113.7 µg/ml, genetic background: Δrob) was 0.659 ± 0.32 and the “promoter activity interaction Z-score” value (113.7 µg/ml, genetic background: ΔsoxS) was 0.193 ± 0.7. For the same compound, the “promoter activity interaction Z-score” value (227.3 µg/ml, genetic background: wild type) was 0.957 ± 0.16, the “promoter activity interaction Z-score” value (227.3 µg/ml, genetic background: ΔmarA) was 1.14 ± 0.38 and the “promoter activity interaction Z-score” value (227.3 µg/ml, genetic background: Δrob) was 0.739 ± 0.49. The “promoter activity interaction Z-score” value (227.3 µg/ml, genetic background: ΔsoxS) was 0.385 ± 0.48.
